Measurements: PubChem BioAssay (NCI)
The panel holds about 83,000 compounds, 20% with a hit somewhere; the sample as a whole holds those more often.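 The test compound was applied at a single concentration to cells in 96-well plates for 48 hours, and percent growth was recorded.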 Unmarked numbers belong to inactive results. Activity calls are given as the source filed them. How the source made its calls: active means growth percent below 10; inactive means the rest.

What was measured:
Assay in all cases: NCI-60 one-dose screen, 48 h (100 = growth as untreated, 0 = no growth, -100 = all killed)
Conditions in all cases: 10 µM unless noted
SR leukemia = tested on: SR leukemia
RPMI-8226 leukemia = tested on: RPMI-8226 leukemia
OVCAR-8 ovarian = tested on: OVCAR-8 ovarian
OVCAR-4 ovarian = tested on: OVCAR-4 ovarian
SK-OV-3 ovarian = tested on: SK-OV-3 ovarian
IGROV1 ovarian = tested on: IGROV1 ovarian
OVCAR-3 ovarian = tested on: OVCAR-3 ovarian
HS 578T breast = tested on: HS 578T breast
OVCAR-5 ovarian = tested on: OVCAR-5 ovarian
NCI/ADR-RES ovarian = tested on: NCI/ADR-RES ovarian

Q: How did the growth (SR leukemia) turn out when `OCCNc1nc(Nc2ccc(Cl)c(Cl)c2)nc2ccccc12` was run?
A: 3.46% (active)

Q: And the growth (RPMI-8226 leukemia)?
A: 30.7%

Q: What about the growth (OVCAR-8 ovarian) of the same compound?
A: 37.5%

Q: What about the growth (OVCAR-4 ovarian) of the same compound?
A: 44.8%

Q: And the growth (SK-OV-3 ovarian)?
A: 62.8%

Q: What about the growth (IGROV1 ovarian) of the same compound?
A: 39.1%

Q: What about the growth (OVCAR-3 ovarian) of the same compound?
A: 48.2%

Q: And the growth (HS 578T breast)?
A: 53.3%

Q: `Cn1cc(-c2csc(-c3c[nH]c4ccccc34)n2)c2cccnc21` was tested. Which growth (SR leukemia) did it give?
A: 27.4%

Q: What about the growth (RPMI-8226 leukemia) of the same compound?
A: 21.3%

Q: And the growth (OVCAR-8 ovarian)?
A: 39.2%

Q: What about the growth (OVCAR-5 ovarian) of the same compound?
A: 54%

Q: And the growth (IGROV1 ovarian)?
A: 42%

Q: And the growth (OVCAR-3 ovarian)?
A: -14.9% (active)

Q: And the growth (HS 578T breast)?
A: 60.5%

Q: What about the growth (NCI/ADR-RES ovarian) of the same compound?
A: 0.975% (active)

Q: Which growth (SR leukemia) does the source give for `CC(Cc1ccco1)C(=O)NC(N)=O` (configuration not stated) here?
A: 100%

Q: What about the growth (RPMI-8226 leukemia) of the same compound?
A: 102%

Q: What about the growth (OVCAR-8 ovarian) of the same compound?
A: 101%

Q: And the growth (OVCAR-4 ovarian)?
A: 108%

Q: What about the growth (SK-OV-3 ovarian) of the same compound?
A: 120%

Q: What about the growth (IGROV1 ovarian) of the same compound?
A: 108%

Q: And the growth (OVCAR-3 ovarian)?
A: 111%

Q: What about the growth (HS 578T breast) of the same compound?
A: 109%

Q: And the growth (NCI/ADR-RES ovarian)?
A: 104%

Q: For `C[C@@H]1CCCCCCCCC[C@H](O)C(=O)C[C@@H](SC[C@@H](O)C(=O)O)C(=O)O1`, which growth (SR leukemia) is on record?
A: 74.4%

Q: And the growth (RPMI-8226 leukemia)?
A: -2.38% (active)

Q: What about the growth (OVCAR-8 ovarian) of the same compound?
A: 94.5%

Q: What about the growth (OVCAR-4 ovarian) of the same compound?
A: 110%

Q: What about the growth (SK-OV-3 ovarian) of the same compound?
A: 104%

Q: What about the growth (IGROV1 ovarian) of the same compound?
A: 115%

Q: And the growth (OVCAR-3 ovarian)?
A: 107%

Q: What about the growth (HS 578T breast) of the same compound?
A: 113%

Q: And the growth (NCI/ADR-RES ovarian)?
A: 106%

Q: `NC(=O)NCC1CCCCC1` was tested. Which growth (SR leukemia) did it give?
A: 99.4%

Q: What about the growth (RPMI-8226 leukemia) of the same compound?
A: 108%

Q: What about the growth (OVCAR-8 ovarian) of the same compound?
A: 114%

Q: What about the growth (OVCAR-4 ovarian) of the same compound?
A: 102%

Q: What about the growth (SK-OV-3 ovarian) of the same compound?
A: 109%

Q: And the growth (IGROV1 ovarian)?
A: 101%

Q: What about the growth (OVCAR-3 ovarian) of the same compound?
A: 109%

Q: And the growth (HS 578T breast)?
A: 112%

Q: And the growth (NCI/ADR-RES ovarian)?
A: 95.1%

Q: For `COC(c1ccccc1)(c1ccccc1)c1ccccc1`, which growth (SR leukemia) is on record?
A: 114%

Q: And the growth (RPMI-8226 leukemia)?
A: 171%

Q: And the growth (OVCAR-8 ovarian)?
A: 98.8%

Q: What about the growth (OVCAR-4 ovarian) of the same compound?
A: 99.3%

Q: And the growth (SK-OV-3 ovarian)?
A: 107%

Q: And the growth (IGROV1 ovarian)?
A: 123%

Q: What about the growth (OVCAR-3 ovarian) of the same compound?
A: 108%

Q: What about the growth (HS 578T breast) of the same compound?
A: 103%

Q: What about the growth (NCI/ADR-RES ovarian) of the same compound?
A: 108%

Q: Which results are given for `CC(C)(C)n1cc(-c2ccnc(NCCCNS(=O)(=O)c3ccc(Cl)cc3)c2)c(-c2cccc(F)c2)n1`?
A: growth (SR leukemia): 32.9%; growth (RPMI-8226 leukemia): 52.3%; growth (OVCAR-8 ovarian): 84.7%; growth (OVCAR-4 ovarian): 90%; growth (SK-OV-3 ovarian): 91.7%; growth (IGROV1 ovarian): 69.5%; growth (OVCAR-3 ovarian): 84.2%; growth (HS 578T breast): 87.9%; growth (NCI/ADR-RES ovarian): 73.5%

Q: What does the source list for `NC1=C(C/C(N)=N\O)C(c2ccccc2Cl)c2c(ccc3ccccc23)O1` (configuration not stated)?
A: growth (SR leukemia): 54.7%; growth (RPMI-8226 leukemia): 81.9%; growth (OVCAR-8 ovarian): 90.7%; growth (OVCAR-4 ovarian): 110%; growth (SK-OV-3 ovarian): 92.2%; growth (IGROV1 ovarian): 59.2%; growth (OVCAR-3 ovarian): 77.9%; growth (HS 578T breast): 83.9%; growth (NCI/ADR-RES ovarian): 57.6%

Q: Which growth (SR leukemia) does the source give for `CC1(C)C(=O)/C(=C\c2ccco2)C[C@]2(C)[C@H]3CC[C@@H]4[C@@H](C(=O)/C=C/c5ccco5)CC[C@@]4(C)[C@]3(C)CC[C@@H]12` here?
A: 71%

Q: And the growth (RPMI-8226 leukemia)?
A: 75.5%

Q: What about the growth (OVCAR-8 ovarian) of the same compound?
A: 80.5%

Q: And the growth (OVCAR-4 ovarian)?
A: 83.6%

Q: And the growth (SK-OV-3 ovarian)?
A: 109%

Q: And the growth (IGROV1 ovarian)?
A: 96.2%

Q: And the growth (OVCAR-3 ovarian)?
A: 95.2%

Q: What about the growth (HS 578T breast) of the same compound?
A: 77.8%

Q: And the growth (NCI/ADR-RES ovarian)?
A: 95.1%

Q: What does the source list for `COc1ccccc1CNc1nc(N)nc2[nH]c3ccc(O)cc3c12`?
A: growth (SR leukemia): 4.16% (active); growth (RPMI-8226 leukemia): 48.8%; growth (OVCAR-8 ovarian): 53.7%; growth (OVCAR-4 ovarian): 80.2%; growth (SK-OV-3 ovarian): 73.4%; growth (IGROV1 ovarian): 50.9%; growth (OVCAR-3 ovarian): 44.6%; growth (HS 578T breast): 59.2%; growth (NCI/ADR-RES ovarian): 82.6%

Q: How did the growth (SR leukemia) turn out when `Cc1ccc(N(CC(=O)Nc2ccc(S(=O)(=O)N3CCC(N4CCCC4)CC3)cc2)S(=O)(=O)c2ccc(Cl)cc2)cc1` was run?
A: -29.5% (active)

Q: What about the growth (RPMI-8226 leukemia) of the same compound?
A: -3.71% (active)

Q: And the growth (OVCAR-8 ovarian)?
A: 55.2%

Q: And the growth (OVCAR-4 ovarian)?
A: 49.2%

Q: What about the growth (SK-OV-3 ovarian) of the same compound?
A: 96.9%

Q: What about the growth (IGROV1 ovarian) of the same compound?
A: 51%

Q: And the growth (OVCAR-3 ovarian)?
A: -22.4% (active)

Q: What about the growth (HS 578T breast) of the same compound?
A: 66%

Q: And the growth (NCI/ADR-RES ovarian)?
A: 70.2%

Q: Which results are given for `Cn1cc(-c2nc(-c3c[nH]c4ncccc34)cs2)c2cc(F)ccc21`?
A: growth (SR leukemia): 13.7%; growth (RPMI-8226 leukemia): 36.4%; growth (OVCAR-8 ovarian): 51.4%; growth (OVCAR-5 ovarian): 21.4%; growth (IGROV1 ovarian): 26.5%; growth (OVCAR-3 ovarian): 21%; growth (HS 578T breast): 66.8%; growth (NCI/ADR-RES ovarian): 8.92% (active)

Q: For `COc1cc2[nH]c(C(=O)c3cc(OC)c(OC)c(OC)c3)c(N)c2cc1C#CC1CC1`, which growth (SR leukemia) is on record?
A: 13.4%

Q: And the growth (RPMI-8226 leukemia)?
A: 47.6%

Q: And the growth (OVCAR-8 ovarian)?
A: 55.7%

Q: What about the growth (OVCAR-5 ovarian) of the same compound?
A: 38.4%

Q: What about the growth (SK-OV-3 ovarian) of the same compound?
A: 32.4%

Q: What about the growth (OVCAR-3 ovarian) of the same compound?
A: 2.8% (active)

Q: And the growth (HS 578T breast)?
A: -1.8% (active)

Q: And the growth (NCI/ADR-RES ovarian)?
A: 27.7%

Q: Which results are given for `CC(C)C[C@@H](NC(=O)[C@@H](Cc1ccccc1)NC(=O)c1cnccn1)B1O[C@H]2[C@H](O)[C@@H](C(=O)NCCCC[C@@H]3NC(=O)[C@@H](Cc4ccccc4)NC(=O)[C@H](CC(=O)O)NC(=O)CNC(=O)[C@H](CCCN=C(N)N)NC3=O)O[C@@H](CN)[C@H]2O1`?
A: growth (SR leukemia): 1.66% (active); growth (RPMI-8226 leukemia): 0.803% (active); growth (OVCAR-8 ovarian): -42.6% (active); growth (OVCAR-4 ovarian): -27.9% (active); growth (SK-OV-3 ovarian): -42.2% (active); growth (IGROV1 ovarian): 4.07% (active); growth (OVCAR-3 ovarian): -55.3% (active); growth (HS 578T breast): 4.75% (active); growth (NCI/ADR-RES ovarian): 7.01% (active)
